# FMDV antiviral: blocks foot and mouth disease virus; FMDV antiviral cell-based qHTS; Potency, µM (doses to about 57.9 µM), inactives show at the top dose activity change, negative = inhibition, usual class: inhibitors; hit rate 1.2% among 410,000; calls by dose curve; tested in HEK293T cells; further: read-out not given here; potency means the concentration at half of the fitted maximal effect; on the % scale 0 is the no-effect control and ±100 the full control effect; nearly all actives have a fitted effect of over 45% in size
# Sm TGR block: inhibitors of Schistosoma mansoni thioredoxin glutathione reductase | Q962Y6 | purified TGR, DTNB reduction, TNB absorbance 405 nm | Potency, µM (titrated, usually from 114 µM), inactives show at the top dose activity change, negative = inhibition, most hits filed as inhibitors | hit rate 3% among 360,000; active means well fitted inhibition curve with a large enough effect; inconclusive means small, poorly fitted or top-dose-only effect; inactive means no such curve, though single readings can be large or run the other way; further: potency means the concentration at half of the fitted maximal effect; on the % scale 0 is the no-effect control and ±100 the full control effect; nearly all actives have a fitted effect of over 60% in size
#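 First, TGR (20 nM dispensed) and NADPH were mixed with compound. Second, a 15 min room-temperature incubation followed. Third, further NADPH and then DTNB were added to start the reaction. Finally, TNB absorbance was monitored kinetically.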
# Cycloheximide cs: counter-screen for Shiga toxin inhibitors: cycloheximide protein synthesis inhibition. hit rate 12% among 300,000. AID 2314. max response, %. cell reporter, cycloheximide protein synthesis inhibition counterscreen; in the data active means max response mostly above about 13%, no sharp cut-off; inactive means mostly below about 14%; further: read at 38.3 µM for the half of the compounds with a filed dose; 0% is about no effect
# Shiga inhibitor: blocks Shiga toxin action in Vero cells | Vero cells, Shiga toxin protein synthesis inhibition reporter | inhibition, % at 38.7 µM | hit rate 9.2% among 290,000 | AID 2315; in the data active means inhibition mostly above about 28%, no sharp cut-off; inactive means mostly below about 43%; further: 0% is about no effect
# An asterisk follows results filed as active; ? = inconclusive; . = no result shown; [ ] = dose if it differs, or a comment. Only some compounds are listed: those with a hit (about 12% of all), similar ones and a draw of the others.
SMILES,FMDV antiviral,Sm TGR block,Cycloheximide cs,Shiga inhibitor
O=C(O)c1cc(C(=O)O)c(C(=O)N(Cc2cccc(Oc3ccccc3)c2)[C@H]2CCCc3ccccc32)cc1C(=O)O,.,.,-3.4,-13.8
CNC(=O)/C(C#N)=C/c1ccc(-c2nc3ccccc3s2)o1,60.2%,19.2%,42.5*,54.9*
CC(C)c1ccc(C(=O)Nc2ccc(-c3nc4ccccc4s3)c(Cl)c2)cc1,-21.8%,-0.8%,.,.
O=C(Nc1cc2c(cc1Br)OCCCO2)c1cccnc1,41.3%,-26.3%,38.2*,84.0*
O=C(Cn1ccc2ccccc2c1=O)NCCC(=O)Nc1ccc2c(c1)OCCO2,-20.6%,-27.2%,23.0*,37.9
CCOc1ccc(C2c3c(oc4ccccc4c3=O)C(=O)N2CCCN2CCOCC2)cc1 (stereo not given),5.8%,35.5µM*,17.5,19.1
CC(C)(C)NC(=O)CSc1nc2ccccc2c(=O)[nH]1,40.9%,7.5%,32.4*,17.8
CC(CNC(=O)C1CCN(C(=O)c2cc3sccc3n2C)CC1)c1ccccc1 (stereo not given),-19.7%,8.8%,.,.
C=CCN(CC=C)C(=O)CCc1nnc(CCc2c[nH]c3ccccc23)o1,38.3%,.,21.0*,35.2
CN1CCN(C(=O)Cn2c(-c3cccs3)cc3ccccc32)CC1,-2.9%,7.0%,.,.
O=C1c2ccccc2C(=O)N1CC(O)Cn1nnc2ccccc21 (stereo not given),-14.5%,3.1%,-1.4,-3.9
O=C(NN1C(=O)c2ccccc2NC1c1ccc([N+](=O)[O-])o1)c1ccc(Br)cc1 (stereo not given),-18.5%,?,10.1,18.1
CCOC(=O)c1cc(-c2ccccc2)n(-c2cccc(C(=O)Nc3ccc(OC)cc3)c2)c1C,0.0%,5.1%,.,.
C#CCSc1nc2sc3c(c2c(=O)n1-c1cccc(OC)c1)CCN(C(C)=O)C3,-11.6%,-6.7%,.,.
Cc1cc(=O)[nH]c(N/N=C/c2cccc(Br)c2)n1,3.1%,-15.0%,15.3*,.
Cc1ccc(C)c(CN2C(=O)c3ccccc3S(=O)(=O)c3ccc(C(=O)Nc4cc(F)ccc4F)cc32)c1,32.4%,-1.9%,.,.
CCOc1ccc2nc(NC(=O)CS(=O)(=O)c3ccc(Cl)cc3)sc2c1,-14.1%,6.6%,.,.
CCOc1cc(C#N)c(NC(=O)c2cccc(S(=O)(=O)N3CCOCC3)c2)cc1OCC,-0.3%,-9.1%,.,.
O=C(NC(=S)Nc1ccc2c(c1)OCCO2)c1ccc(F)cc1Cl,41.5%,?,28.3*,33.8*
O=C1CN(C(=O)COc2ccc(Cl)cc2)C(c2ccc(F)cc2)c2cc(Cl)ccc2N1 (stereo not given),-19.1%,1.8%,.,.
COc1cc(OC)cc(OC(=O)C2CCN(C3=NS(=O)(=O)c4ccccc43)CC2)c1,-18.4%,-26.7%,.,.
CSc1ccc(-c2ccc(C(=O)NCC3CCCO3)c(N3CCC(O)CC3)n2)cc1 (stereo not given),46.5%,.,.,.
Cc1ccc(C(=O)CSc2cc(C)[nH]c(=O)n2)cc1,48.2%,35.3%,36.8*,84.1*
C=CCCC(=O)Nc1nc(C)c(-c2csc(Nc3ccc(Cl)cc3Cl)n2)s1,-12.0%,2.2%,2.9,14.4
O=C(CN1C(=O)C2CCCCN2c2ccc(C(=O)N3CCCC3)cc21)NCc1ccccc1F (stereo not given),20.8%,-11.5%,.,.
SMILES,FMDV antiviral,Sm TGR block,Cycloheximide cs,Shiga inhibitor
O=C1NC(=O)N(Cc2ccc(F)cc2)C(=O)/C1=C\c1ccc([N+](=O)[O-])s1,-20.7%,2.24µM*,-2.9,18.8
O=C(Nc1cccc(F)c1)N1CCC(c2ccccc2)CC1,45.5%,-16.4%,41.4*,73.7*
COc1ccc(Nc2ncnc3c2oc2ccccc23)cc1,4.3%,2.1%,56.0*,123.7*
O=C(COC(=O)c1ccccc1Br)Nc1ccc(F)cc1,81.6%,0.6%,35.7*,98.3*
Cc1cc(=O)[nH]c(N/N=C2/CCCC/C2=C\c2ccccc2)n1,4.7%,22.4µM*,1.8,18.6
Cc1cc(=O)oc2cc(OCC(=O)Nc3c(C(C)C)cccc3C(C)C)ccc12,-11.3%,-6.8%,.,.
CCOC(=O)CC(NC(=O)CCc1c(C)nc2c(c1C)c(=O)n(C)c(=O)n2C)c1ccc(OCC)c(OC)c1 (stereo not given),-9.5%,2.4%,.,.
Cc1ccc(N2CN(S(=O)(=O)c3cccc([N+](=O)[O-])c3)c3nc4ccccc4nc32)cc1,-3.5%,44.7µM*,-1.6,-20.6
CCCS(=O)(=O)c1nnnn1-c1cccc(OC)c1,28.2µM*,5.62µM*,-1.2,2.0
COc1ccc(Br)cc1CNC(=O)c1nn(-c2ccc(C)cc2)c(=O)c2c1c1ccccc1n2C,9.3%,2.3%,.,.
CCOc1ccc(NC(=O)c2ccc3c(=O)n4nc(Nc5ccccc5C)sc4nc3c2)cc1,-25.3%,5.5%,.,.
COc1ccccc1CNC(=O)Cn1c(=O)nc(-c2ccccc2)c2ccccc21,5.3%,-5.3%,.,.
Cc1c(C(=O)NCCc2ccccc2)oc2ccccc12,16.9%,4.9%,29.4*,75.0*
O=C(COc1ccc(Br)cc1Br)NC(=O)NC1CCCC1,28.9%,9.7%,59.2*,141.9*
O=c1c(Cl)c(Cl)cnn1Cc1nnc(-c2ccccc2Br)o1,?,6.31µM*,29.0,-6.9
COCc1c(C(=O)N2CCN(C(C)C)CC2)cnn1-c1nccc(-c2cc(C)sc2C)n1,-9.6%,.,.,.
CCCCNC(=S)NNC(=O)c1csc(C(C)C)c1,53.8%,-1.4%,16.5,29.9*
Cc1cccn2cc(-c3cccc(NC(=O)c4cccs4)c3)nc12,31.4%,0.3%[57.1 µM],32.3*,70.9*
c1ccc(N2CCN(c3ncnc4c3nc3n4CCCCC3)CC2)cc1,10µM*,1.7%,.,.
COc1ccc(-n2c(=O)c3c(c4cc(OC)ccc4n3C)n(CCC(C)C)c2=O)cc1,-16.1%,19.4%,.,.
CCOC(=O)c1cnc2c(ccc3ccccc32)c1Nc1ccccc1O,7.0%,4.3%,.,.
Cc1cc(C)cc(NC(=O)CSc2ccc(-c3ccccn3)nn2)c1,-16.2%,0.0%,9.9,-4.1
CC(N)c1csc(Nc2ncccn2)n1 (stereo not given),-4.7%,.,.,.
O=C(COc1ccc(Cl)cc1Cl)N/N=C/c1ccc[nH]1,18.6%,-26.3%,44.5*,34.5*
O=C(/C=C/c1cccs1)N1CCN(c2ccccc2F)CC1,19.3%,6.7%,14.9*,63.4*
COC(=O)c1cc(=O)n(CCc2ccccc2F)c(=Nc2ccc(F)c(Cl)c2)s1,15.8µM*,8.7%,-8.3,-7.3
CN(Cc1ccccc1)C(=O)COC(=O)Cc1ccc(Cl)cc1,10.5%,.,.,.
Cc1nc(NC(=O)c2ccccc2)sc1Cc1ccc2c(c1)OCO2,20.9%,-7.9%,67.6*,24.6*
CCC(=O)N1CCc2cc(Br)cc(S(=O)(=O)CCC(=O)NCCc3ccc(Cl)cc3)c21,-5.8%,-3.7%,.,.
N#CC1=C(SCC(=O)Nc2ccccc2)NC(=O)CC1c1ccco1 (stereo not given),49.2%,.,.,.

# Source: PubChem BioAssay
